# Experimental data: paper PMC5540273 (PLoS ONE, 2017)
# Values joined by “and” are separate entries in the source; they are usually repeats but may differ in a detail not shown here. Identical values can stand only once. Like-named read-outs stand apart in the source and are kept apart here.
# Tests used:
# GRK4 = details: concentration: 1 μM, replicates: in singlicate; n = 1
# GRK7 = details: concentration: 1 μM, replicates: in singlicate; n = 1
# GSK3A = details: concentration: 1 μM, replicates: in singlicate, n = 1
# GSK3B = details: concentration: 1 μM, replicates: in singlicate, n = 1
# HASPIN = tested on: T1, HASPIN; details: concentration: 1 μM, replicates: in singlicate, n = 1
# T1 construct: gene GSG2
# HCK = details: concentration: 1 μM, replicates: in singlicate, n = 1
# HIPK1 = details: concentration: 1 μM, replicates: in singlicate; n = 1
# HIPK2 = details: concentration: 1 μM, replicates: in singlicate, n = 1
# HIPK3 = details: concentration: 1 μM, replicates: in singlicate, n = 1
# HIPK4 = details: concentration: 1 μM, replicates: in singlicate, n = 1
# HPK1 = details: concentration: 1 μM, replicates: in singlicate; n = 1
# HUNK = details: concentration: 1 μM, replicates: in singlicate, n = 1
# ICK = details: concentration: 1 μM, replicates: in singlicate, n = 1
# IGF1R = details: concentration: 1 μM, replicates: in singlicate, n = 1
# IKK-alpha = tested on: T2, IKK-alpha; details: concentration: 1 μM, replicates: in singlicate, n = 1
# T2 construct: gene CHUK
# IKK-beta = tested on: T3, IKK-beta; details: concentration: 1 μM, replicates: in singlicate, n = 1
# T3 construct: gene IKBKB
# IKK-epsilon = tested on: T4, IKK-epsilon; details: concentration: 1 μM, replicates: in singlicate, n = 1
# T4 construct: gene IKBKE
# INSRR = details: concentration: 1 μM, replicates: in singlicate; n = 1
# INSR = details: concentration: 1 μM, replicates: in singlicate, n = 1
# IRAK1 = details: concentration: 1 μM, replicates: in singlicate, n = 1
# 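Further: KINOMEscan kinase panel screen.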
smiles,measurement,setting,value
Cc1cccc(-c2nc(-c3ccc(S(C)(=O)=O)cc3)sc2-c2ccncc2)c1,%Inh,GRK4,0%
same,%Inh,GRK7,31%
same,%Inh,GSK3A,0%
same,%Inh,GSK3B,3%
same,%Inh,HASPIN,0%
same,%Inh,HCK,11%
same,%Inh,HIPK1,8%
same,%Inh,HIPK2,0%
same,%Inh,HIPK3,15%
same,%Inh,HIPK4,4%
same,%Inh,HPK1,0%
same,%Inh,HUNK,0%
same,%Inh,ICK,0%
same,%Inh,IGF1R,7%
same,%Inh,IKK-alpha,0%
same,%Inh,IKK-beta,1%
same,%Inh,IKK-epsilon,0%
same,%Inh,INSRR,7%
same,%Inh,INSR,8%
same,%Inh,IRAK1,18%
CC(C)(CN)c1nc(-c2ccc(Cl)c(O)c2)c(-c2ccncc2)[nH]1.O=C(O)C(F)(F)F [SB-477794],%Inh,GRK4,0%
same,%Inh,GRK7,0%
same,%Inh,GSK3A; 1 µM,49% and 58%
same,%Inh,GSK3B; 1 µM,29% and 14%
same,%Inh,HASPIN; 1 µM,58% and 57%
same,%Inh,HCK; 1 µM,96.6% and 96%
same,%Inh,HIPK1,0%
same,%Inh,HIPK2; 1 µM,1% and 37%
same,%Inh,HIPK3; 1 µM,20% and 4%
same,%Inh,HIPK4; 1 µM,0% and 13%
same,%Inh,HPK1,46%
same,%Inh,HUNK; 1 µM,0% and 16%
same,%Inh,ICK; 1 µM,23% and 0%
same,%Inh,IGF1R; 1 µM,0% and 9%
same,%Inh,IKK-alpha; 1 µM,64% and 34%
same,%Inh,IKK-beta; 1 µM,33% and 0%
same,%Inh,IKK-epsilon; 1 µM,10% and 6%
same,%Inh,INSRR,0%
same,%Inh,INSR; 1 µM,23% and 0%
same,%Inh,IRAK1; 1 µM,62% and 44%
C[C@@H](Oc1cc(-n2cnc3ccc(NC(=O)NC(C)(C)C)cc32)sc1C(N)=O)c1ccccc1Cl [GSK346294],%Inh,GRK4,0%
same,%Inh,GRK7,0%
same,%Inh,GSK3A,18%
same,%Inh,GSK3B,21%
same,%Inh,HASPIN,1%
same,%Inh,HCK,0%
same,%Inh,HIPK1,9%
same,%Inh,HIPK2,0%
same,%Inh,HIPK3,26%
same,%Inh,HIPK4,0%
same,%Inh,HPK1,35%
same,%Inh,HUNK,0%
same,%Inh,ICK,0%
same,%Inh,IGF1R,0%
same,%Inh,IKK-alpha,0%
same,%Inh,IKK-beta,0%
same,%Inh,IKK-epsilon,23%
same,%Inh,INSRR,0%
same,%Inh,INSR,0%
same,%Inh,IRAK1,15%
CCc1ccnc(/C=C/c2n[nH]c3cc(Sc4ccccc4C(=O)NC)ccc23)c1,%Inh,GRK4,2%
same,%Inh,GRK7,0%
same,%Inh,GSK3A,2%
same,%Inh,GSK3B,6%
same,%Inh,HASPIN,11%
same,%Inh,HCK,0%
same,%Inh,HIPK1,3%
same,%Inh,HIPK2,0%
same,%Inh,HIPK3,6%
same,%Inh,HIPK4,15%
same,%Inh,HPK1,30%
same,%Inh,HUNK,0%
same,%Inh,ICK,0%
same,%Inh,IGF1R,0%
same,%Inh,IKK-alpha,8%
same,%Inh,IKK-beta,4%
same,%Inh,IKK-epsilon,14%
same,%Inh,INSRR,0%
same,%Inh,INSR,0%
same,%Inh,IRAK1,8%
Cc1nnc(-c2ccc3ncc(-c4ccc(S(C)=O)cc4)n3c2)o1 (centres unmarked),%Inh,GRK4,0%
same,%Inh,GRK7,16%
same,%Inh,GSK3A,1%
same,%Inh,GSK3B,1%
same,%Inh,HASPIN,30%
same,%Inh,HCK,0%
same,%Inh,HIPK1,21%
same,%Inh,HIPK2,40%
same,%Inh,HIPK3,16%
same,%Inh,HIPK4,5%
same,%Inh,HPK1,0%
same,%Inh,HUNK,0%
same,%Inh,ICK,22%
same,%Inh,IGF1R,0%
same,%Inh,IKK-alpha,15%
same,%Inh,IKK-beta,21%
same,%Inh,IKK-epsilon,0%
same,%Inh,INSRR,0%
same,%Inh,INSR,2%
same,%Inh,IRAK1,7%
N#Cc1c(N2CCOCC2)sc(-c2ccn[nH]2)c1-c1ccc(Cl)cc1,%Inh,GRK4,0%
same,%Inh,GRK7,26%
same,%Inh,GSK3A,0%
same,%Inh,GSK3B,0%
same,%Inh,HASPIN,6%
same,%Inh,HCK,28%
same,%Inh,HIPK1,26%
same,%Inh,HIPK2,16%
same,%Inh,HIPK3,28%
same,%Inh,HIPK4,0%
same,%Inh,HPK1,0%
same,%Inh,HUNK,16%
same,%Inh,ICK,24%
same,%Inh,IGF1R,0%
same,%Inh,IKK-alpha,10%
same,%Inh,IKK-beta,25%
same,%Inh,IKK-epsilon,0%
same,%Inh,INSRR,0%
same,%Inh,INSR,0%
same,%Inh,IRAK1,20%
CC(C)(C)n1cnc2c(N)ncnc21 [SKF-97359],%Inh,GRK4,5%
same,%Inh,GRK7,0%
same,%Inh,GSK3A,0%
same,%Inh,GSK3B,0%
same,%Inh,HASPIN,65%
same,%Inh,HCK,0%
same,%Inh,HIPK1,13%
same,%Inh,HIPK2,16%
same,%Inh,HIPK3,0%
same,%Inh,HIPK4,0%
same,%Inh,HPK1,33%
same,%Inh,HUNK,19%
same,%Inh,ICK,31%
same,%Inh,IGF1R,0%
same,%Inh,IKK-alpha,0%
same,%Inh,IKK-beta,0%
same,%Inh,IKK-epsilon,0%
same,%Inh,INSRR,0%
same,%Inh,INSR,0%
same,%Inh,IRAK1,0%
Cc1nnc(-c2ccc(C)c(-c3ccc(C(=O)Nc4ccc(NS(C)(=O)=O)cc4)cc3)c2)o1 [GW702865],%Inh,GRK4,0%
same,%Inh,GRK7,0%
same,%Inh,GSK3A,5%
same,%Inh,GSK3B,0%
same,%Inh,HASPIN,46%
same,%Inh,HCK,0%
same,%Inh,HIPK1,0%
same,%Inh,HIPK2,0%
same,%Inh,HIPK3,12%
same,%Inh,HIPK4,0%
same,%Inh,HPK1,0%
same,%Inh,HUNK,15%
same,%Inh,ICK,0%
same,%Inh,IGF1R,17%
same,%Inh,IKK-alpha,0%
same,%Inh,IKK-beta,0%
same,%Inh,IKK-epsilon,31%
same,%Inh,INSRR,0%
same,%Inh,INSR,0%
same,%Inh,IRAK1,17%
NS(=O)(=O)c1cccc(-c2ccc3nccc(-c4cccc(S(N)(=O)=O)c4)c3c2)c1 [GW867253],%Inh,GRK4,26%
same,%Inh,GRK7,0%
same,%Inh,GSK3A,0%
same,%Inh,GSK3B,52%
same,%Inh,HASPIN,64%
same,%Inh,HCK,20%
same,%Inh,HIPK1,37%
same,%Inh,HIPK2,29%
same,%Inh,HIPK3,27%
same,%Inh,HIPK4,0%
same,%Inh,HPK1,0%
same,%Inh,HUNK,17%
same,%Inh,ICK,0%
same,%Inh,IGF1R,0%
same,%Inh,IKK-alpha,0%
same,%Inh,IKK-beta,0%
same,%Inh,IKK-epsilon,0%
same,%Inh,INSRR,6%
same,%Inh,INSR,0%
same,%Inh,IRAK1,12%
Fc1ccc(-c2ncn(CCCN3CCOCC3)c2-c2ccccn2)cc1 [SB-211742],%Inh,GRK4,0%
same,%Inh,GRK7,0%
same,%Inh,GSK3A,0%
same,%Inh,GSK3B,0%
same,%Inh,HASPIN,0%
same,%Inh,HCK,6%
same,%Inh,HIPK1,38%
same,%Inh,HIPK2,0%
same,%Inh,HIPK3,0%
same,%Inh,HIPK4,26%
same,%Inh,HPK1,11%
same,%Inh,HUNK,54%
same,%Inh,ICK,0%
same,%Inh,IGF1R,0%
same,%Inh,IKK-alpha,0%
same,%Inh,IKK-beta,0%
same,%Inh,IKK-epsilon,0%
same,%Inh,INSRR,0%
same,%Inh,INSR,0%
same,%Inh,IRAK1,0%
